Measured values taken from PubChem BioAssay AID743343 (Broad Institute, 2014).
Potency and affinity values are given separately. The source made the active and inactive calls. How the calls were made is not given here.

Tested on: Drosophila melanogaster bursicon receptor LGR2 (rickets)
Assay: blockers of bursicon-stimulated LGR2 cAMP reporter – cell-based, HEK293, CRE-luciferase reporter, cherry pick, set 2, dose response (AID 743343)
Conditions: bursicon-induced cAMP antagonist; series mostly up to 35 µM

outcome, inactive:
CCOC(=O)C1=CCN(S(=O)(=O)c2ccccc2C)C1c1cccc(C)c1 (centres undefined), CC(=O)N1CCc2cc(S(=O)(=O)C(C)CC(=O)NCc3ccco3)ccc21 (centres undefined), COC(=O)c1ccc(Nc2cc(C)nc3ccc(C)cc23)cc1, O=C(Nc1cc(S(=O)(=O)Nc2ccccc2Cl)ccc1O)c1ccc(F)cc1F, C[C@@H]1CN([C@H](C)CO)C(=O)c2cc(C#CCN(C)C)cnc2O[C@@H]1CN(C)C(=O)CN1CCOCC1, CC1CCN(C(=O)c2ccc(S(=O)(=O)Cc3cc(F)ccc3F)c([N+](=O)[O-])c2)CC1, C[C@H](CO)N1C[C@H](C)[C@@H](CN(C)CC2CCOCC2)Oc2ncc(Br)cc2C1=O, Cn1nnnc1SCC(=O)N1CCN(C(=O)c2ccco2)CC1, C[C@@H]1CN([C@@H](C)CO)C(=O)c2cccc(NC(=O)Nc3ccc(C(F)(F)F)cc3)c2O[C@H]1CN(C)C(=O)Nc1cccc2ccccc12, O=C(c1ccc(CSc2nc3ccncc3[nH]2)cc1)N1CCN(c2cccc(Cl)c2)CC1, C[C@H](CO)N1C[C@H](C)[C@H](CN(C)Cc2ccccc2)Oc2c(NS(=O)(=O)c3cn(C)cn3)cccc2C1=O, OC[C@H]1[C@@H](c2ccc(-c3ccc(F)cc3)cc2)[C@@H]2CN(Cc3ccccn3)CCCCN12, O=C(NCCOc1ccccc1)[C@@H]1CCCN1C(=O)c1cccs1, Cc1ccc(NC(=O)c2ncn(CC(=O)N3CCN(c4ccccn4)CC3)n2)cc1C, O=C(Cn1ncc(Cl)c(Cl)c1=O)N1CCOCC1, C[C@@H]1CN([C@H](C)CO)C(=O)Cc2cc(NC(=O)Nc3ccc(F)cc3)ccc2O[C@@H]1CN(C)CC1CCCCC1, CC(=O)c1ccc(S(=O)(=O)N2CCC(NC(=O)Nc3cccc(F)c3)CC2)cc1, COc1ccccc1C=NNC(=O)c1ccncc1, COc1cccc(C#Cc2ccc([C@@H]3[C@@H](CO)N(C(=O)C4CCC4)[C@H]3C#N)cc2)c1, Cc1ccc(CNS(=O)(=O)c2ccc3c(c2)CCN3C(=O)CCCC(=O)O)cc1, C=CCn1c(SCC(=O)Nc2ncc(Cc3ccc(C)c(Cl)c3)s2)nnc1-c1ccncc1, COc1cc(CNCCO)cc(Cl)c1OCc1ccc(Cl)cc1Cl, COc1cccc(C(=O)Nc2ccc3c(c2)OC[C@@H](C)N(CC2CC2)C[C@H](C)[C@H](OC)CN(C)C3=O)c1, CCOC(=O)Nc1ccc(N2CCOCC2)c(S(=O)(=O)Nc2ccc(Cl)cc2)c1, C[C@@H]1CN([C@H](C)CO)C(=O)c2cc(NC(=O)Nc3cccc4ccccc34)ccc2O[C@@H]1CN(C)C(=O)Nc1ccccc1, CCCCOc1cc(NCc2ccccc2)c2ncn(C(C)C)c2c1, C[C@H](CO)N1C[C@H](C)[C@H](CN(C)C(=O)CN2CCOCC2)Oc2ncc(C#CCN(C)C)cc2C1=O, CNCc1ccccc1Sc1ccc(O)c(O)c1, COc1ccc(S(=O)(=O)N2CCN(C(=O)c3ccc(C)o3)CC2)cc1, COc1ccccc1CCn1cnc(-c2ccccc2OC)c1C(C)C, COc1ccccc1N1CCN(C(=O)c2sc3nc(-c4ccc(F)cc4)cn3c2C)CC1, C[C@H]1CN([C@@H](C)CO)C(=O)c2cc(NC(=O)Nc3ccccc3)ccc2O[C@H]1CN(C)Cc1ccc(-c2ccccc2)cc1, O=C(CN1CCOc2ccccc21)NCc1ccc(F)cc1, Cc1ccc2nc(NC(=O)CCCC(=O)O)sc2c1, C[C@@H]1CN([C@H](C)CO)C(=O)CCCn2nncc2CO[C@H]1CN(C)C(=O)Nc1cccc2ccccc12, CO[C@H]1CN(C)C(=O)c2ccc(NC(=O)C3CC3)cc2OC[C@@H](C)N(C(=O)Cc2ccccn2)C[C@H]1C, Cc1noc(C)c1S(=O)(=O)Nc1cccc2c1O[C@H](CN(C)C(=O)Nc1ccc(F)cc1)[C@H](C)CN([C@H](C)CO)C2=O, C[C@@H]1CN([C@H](C)CO)C(=O)Cc2cc(NC(=O)CCC(F)(F)F)ccc2O[C@@H]1CN(C)CC1CCCCC1, O=C(c1ccc(F)cc1)N1CC(=O)N2[C@@H](CO)[C@@H](c3ccc(C#CC4CCCC4)cc3)[C@@H]2C1
